# Most compounds without a hit are left out; they make up all but 3.5% or so of the library.
# mHTT-CaM PPI inh: inhibitors of human mutant huntingtin-calmodulin interaction. AlphaScreen His-mHTT/GST-CaM binding, luminescence. inhibition, % at 15 µM. AID 1671202. 3.6% of 190,000 active
# Pf apPOL inh: Pf-apPOL DNA polymerase inhibition; Recombinant Pf-apPOL, molecular beacon fluorescence, 1.5 h; inhibition, % at 10 µM; 0.25% of 210,000 active; AID 1794808
# A number is an active result; n = inactive; x = no result shown. Rule as the data show it: active = inhibition above about 50%; inactive = the rest.
SMILES,mHTT-CaM PPI inh,Pf apPOL inh
O=C(On1c(-c2ccccc2)nc2ccccc2c1=O)c1ccco1,100,n
CC(=O)c1ccc(S(=O)(=O)NCCC2CCN(C(=O)c3ccc(C)cc3)CC2)cc1,57,n
O=C(Cc1nc(-c2ccccn2)n[nH]1)Nc1cccc(F)c1,99,n
O=C(Nc1ccc(OCC(=O)N2CCOCC2)cc1)c1cc2ccccc2o1,n,n
COc1ccc(CNC(=O)c2ccnc(N3CCNC(c4ccccc4)C3)c2)c(OC)c1 (stereo not drawn),n,n
Clc1ccc(CN2CCc3nc(N4CCN(c5ncccn5)CC4)ncc3C2)cc1,100.2,n
COc1cc(N)ccc1Cc1ccc(N)cc1OC,n,n
CC12CCC3c4ccc(O)cc4CCC3C1CC(=Cc1ccc(Cl)cc1)C2O (stereo not drawn),100.0,n
Cc1oc2cc3oc(=O)c4c(c3cc2c1C)CCC4,n,58
Cc1ccccc1C1=N/C(=C\c2cccn2C)C(=O)O1,n,n
CC(C)CNC(=O)C1CCN(Cc2ccccc2)CC1,n,n
Cc1ccc(N2NC(=O)/C(=C\c3ccc(C)c([N+](=O)[O-])c3)C2=O)cc1Cl,62,n
COc1ccc(CCNC(=O)CC23CC4CC(C2)CC(c2ccccc2)(C4)C3)cc1OC,n,n
Cc1csc(=NC(=O)c2ccccc2)n1Cc1ccco1,n,n
Cc1ccc2c(c1)N(c1ccc(F)cc1F)C=C(C#N)S2(=O)=O,n,n
Cc1ccccc1CC(=O)Nc1nnc(C2CC(=O)N(c3ccc(Cl)cc3)C2)o1 (stereo not drawn),88,n
O=C(c1cccc(N2CCNC(c3ccccc3)C2)n1)N1CCN(c2ccccc2)CC1 (stereo not drawn),n,n
O=C(NCCc1c[nH]c2ccccc12)C(=O)NCCc1c[nH]c2ccccc12,n,n
Cc1ccc(C(=O)Nc2sc3c(c2C#N)CCCCCC3)o1,n,n
N#CCC[C@@H]1CC[C@]2(CCCN(Cc3ccc(Cl)cc3)C2)O1,74,n
Cc1ccc(S(=O)(=O)N(CC(=O)N2CCc3ccccc3C2)c2ccc(F)cc2)cc1,n,n
CS(=O)(=O)N1CCC(C(=O)Nc2ccc(O)c(-c3nc4ccccc4s3)c2)CC1,n,n
O=C(c1nn2c(c1Cl)NC(c1ccccc1)CC2C(F)(F)F)N1CCCCCC1 (stereo not drawn),n,n
Cn1c(C(=O)NCCN2CCCCC2)cc2c1CCN(Cc1cccc(F)c1)C2,n,n
O=C(Nc1ccc([N+](=O)[O-])cc1)C(=O)N1CCN(c2ccc(F)cc2)CC1,n,n
SMILES,mHTT-CaM PPI inh,Pf apPOL inh
COCOCCn1cc(CN2CCS(=O)(=O)N(Cc3ccc(-c4ccc(Cl)cc4)cc3)C(C(C)C)C2=O)nn1 (stereo not drawn),n,n
COc1ccc(Nc2ncc3c(n2)CCN(Cc2ccc(OC(C)C)cc2)C3)c(OC)c1,n,n
N#COc1ccc(Oc2ccc(OC#N)cc2)cc1,97,n
COc1ccc(CNc2ccc(F)c(Cl)c2)cc1C,n,n
Cc1ccc(C2=NN(C(=O)CN3CCC(C(N)=O)CC3)C(c3ccc(C)cc3)C2)cc1 (stereo not drawn),57,n
COC(=O)c1ccc(C(=O)Nc2sccc2C#N)cc1,n,n
O=[N+]([O-])c1ccc(-c2nnn(CNc3ccccc3)n2)cc1,53.0,n
Cc1ccc(C(=O)N2CCC(CCNS(=O)(=O)c3ccc(Cl)cc3)CC2)cc1,n,n
Cc1ccc(-c2cc(-c3cccc4nc(C)oc34)n[nH]2)c(O)c1,n,n
O=S(=O)(c1ccc(-c2csc(=Nc3ccccc3)n2CCCO)cc1)N1CCOCC1,n,n
O=C(c1ccccc1)c1cc(F)c(N2CCOCC2)cc1Cl,n,n
Cc1[nH]c2ccccc2c1C(=O)C(=O)NC1CCCCC1C (stereo not drawn),n,n
O=C(Nc1nnc(-c2ccco2)o1)C1c2ccccc2Oc2ccccc21,n,n
CCc1ccc(S(=O)(=O)N=C2C=CC(=O)C(Br)=C2)cc1,72,n
COc1cccc(/C=C2/C(=O)N(c3ccccc3)N=C2C)c1OC,n,n
COc1cc(C=O)ccc1OCCOc1cccc(Cl)c1,n,n
COc1ccc(C=CC(=O)c2cc(C)ccc2O)c(OC)c1,67,n
OCCn1c(-c2ccc(Cl)cc2)csc1=Nc1ccccc1,69,n
Cc1cc(I)c(O)c(C=Nc2ccc(F)cc2)c1,n,n
COc1ccc(OC)c(C=C2Oc3c(ccc4c3CN(Cc3ccco3)CO4)C2=O)c1,n,n
O=C(Nc1nc2ccccc2[nH]1)c1ccc(-n2ccnc2)nn1,94,n
O=C(CN1CCC2(CC1)N=C(c1cccc(Cl)c1)C(=O)N2)Nc1ccc(Cl)cc1,88.3,n
COc1ccc(C=NN=C(N)SCc2ccc(F)cc2)cc1,x,n
CCC(CC)NCc1ccc2c(c1)OCO2,n,n
O=C(c1ccc(-c2ccsc2)nc1)N1CCN(C2CCCCC2)CC1,n,n
SMILES,mHTT-CaM PPI inh,Pf apPOL inh
CCn1cc2c3c(cccc31)CN(C(=O)c1cccc(F)c1)CC2,n,n
COc1ccc(O)c(C(=O)CC(=O)c2ccccc2C)c1,62.4,n
S=c1[nH]nc(-c2ccco2)n1/N=C/C=C/c1ccco1,n,x
O=C1CC2C=CCc3cccc(c32)CN1Cc1cccc(F)c1 (stereo not drawn),100,n
Brc1ccc2c(c1)C1CC(c3ccco3)=NN1C(c1cccs1)O2 (stereo not drawn),89,n
CC(C)c1ccc(N2CC(C(=O)NCc3ccccn3)CC2=O)cc1 (stereo not drawn),n,n
Cc1cc2nc(C(=O)NC3CC3)c(=O)n(C)c2cc1C,n,n
COc1ccc(C=CC(=O)N2CCC(C)CC2)cc1Br,n,n
CCN1CCN(C(=O)c2cnc(-c3ccccc3)nc2N2CCCCC2C)CC1 (stereo not drawn),n,n
CC(C)c1nc2c(c(=O)n1CC(=O)Nc1ccccc1F)CCN(Cc1ccccc1)C2,n,n
COc1cc(OC)c2ccc(=O)oc2c1C(CCN1CCCC1)c1ccc2c(c1)OCO2 (stereo not drawn),n,n
Cc1ccc(-c2cc(C(=O)Nc3cccnc3)c3ccccc3n2)o1,n,n
CC(C)NC(=O)NC1(C(F)(F)F)Oc2ccccc2O1,n,n
O=C(NCc1ccc2c(c1)OCO2)C1CCN(c2cncnc2N2CCCCC2)CC1,n,n
O=C1NC(=Nc2cccc(Cl)c2Cl)S/C1=C\c1ccco1,100.0,n
CCOc1ccc(Nc2nc(-c3ccccn3)cs2)cc1,99.0,n
Cc1ccccc1NC(=O)CN1C(=O)C(c2ccc(F)cc2)=NC12CCCCC2,50,n
CN1C(=O)CCC2(CNC(=O)c3ccc4ccccc4n3)CCCC12 (stereo not drawn),n,n
Cc1oc2cc3oc(=O)c4c(c3cc2c1-c1ccccc1)CCC4,n,n
CN1C(=O)C2CCCCN2c2ccc(C(=O)NCCN3CCOCC3)cc21 (stereo not drawn),n,n
CN1/C(=C\Sc2ccccc2[N+](=O)[O-])C(C)(C)c2ccccc21,76,n
COc1ccc(-c2csc(Nc3cccc(C(=O)O)c3)n2)cc1,n,n
Cc1ccccc1-n1nc2c(c1NC(=O)c1ccc(Cl)c([N+](=O)[O-])c1)CSC2,56,n
O=C(c1cccc([N+](=O)[O-])c1)N1CCN(c2cccc(Cl)c2Cl)CC1,74,n
Nc1cccc(C(=O)Nc2ccccc2)c1,n,n
CC(C)(C)c1cc(C(=O)Nc2ccccc2F)nc2ccnn12,n,n
Cc1cc(C)n2nc(SCC(=O)NCc3ccc(F)cc3)nc2n1,n,n
